From PubChem
Rows were chosen to be rich in hits. Some 9.4% of all compounds tested hit in one or more screens of this group.
ELG1 genotox – genotoxicity induction in ELG1-luciferase HEK293T cells; HEK293T ELG1-luciferase reporter, luminescence, 16 h; Potency, µM (top dose mostly 46 µM), without a hit: at the highest dose activity change, positive = activation, most hits filed as activators; hit rate 1.3% among 330,000; AID 504466; further: % of control where 0% means no effect; nearly all actives have a fitted effect of over 60% in size
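Luminescence read-out: rising ELG1-luciferase signal, reflecting elevated ELG1 protein under genetic stress, flags genotoxic compounds. Cells were treated for 16 hr at 37 °C before ONE-Glo detection.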
FLuc counter – firefly luciferase modulation, counter-screen for miR-21 project; P08659; purified FLuc, Km substrates, luminescence inhibition; Potency, µM (highest dose often 57.5 µM), without a hit: at the top dose activity change, negative = inhibition, actives largely listed as inhibitors; hit rate 6.9% among 360,000;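 further: plate controls were vehicle for no effect and reference inhibitor for full effect; nearly all actives have a fitted effect of over 55% in size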
Target sequence (P08659 whole entry, looked up): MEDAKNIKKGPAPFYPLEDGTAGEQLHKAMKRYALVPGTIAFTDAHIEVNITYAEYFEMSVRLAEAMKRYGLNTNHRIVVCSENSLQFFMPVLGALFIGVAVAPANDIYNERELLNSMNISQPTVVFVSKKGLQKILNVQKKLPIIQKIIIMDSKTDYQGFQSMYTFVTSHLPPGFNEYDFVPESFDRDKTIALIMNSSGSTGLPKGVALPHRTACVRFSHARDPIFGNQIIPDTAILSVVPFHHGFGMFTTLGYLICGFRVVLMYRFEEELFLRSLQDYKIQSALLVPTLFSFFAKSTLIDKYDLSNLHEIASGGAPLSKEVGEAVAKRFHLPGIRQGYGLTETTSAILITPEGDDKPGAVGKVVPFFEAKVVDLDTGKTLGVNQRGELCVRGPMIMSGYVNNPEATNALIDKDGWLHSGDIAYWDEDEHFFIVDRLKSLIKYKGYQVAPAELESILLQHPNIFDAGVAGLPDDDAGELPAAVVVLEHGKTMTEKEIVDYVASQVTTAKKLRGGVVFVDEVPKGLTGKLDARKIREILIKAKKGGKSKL
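Purified P. pyralis luciferase, 10 nM final, with Km-level 10 uM D-luciferin and 10 uM ATP in 50 mM Tris acetate pH 7.5, 10 mM Mg acetate, 0.01% Tween-20, 0.05% BSA; 6-point qHTS titration about 60 µM downward; luminescence read.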
SMN2 splice enh – enhancers of SMN2 splice variant expression; hit rate 2.8% among 210,000; AID 1458; Potency, µM (series often up to 46.1 µM), inactives show top-dose activity change, positive = activation, hits mostly activators; HEK293 SMN2-luciferase splicing reporter, luminescence, 30-36 h; further: % of control where 0% means no effect; nearly all actives have a fitted effect of over 55% in size
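qHTS luciferase splicing reporter: luminescence rises when SMN2 exon 7 is included in transfected HEK293 cells. Compound exposure lasted 30-36 h at 37C, with 4.5 mM final sodium butyrate as control, followed by a ONE-Glo read.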
ELG1 DNA repair – blocks ELG1-dependent DNA repair in HEK293T cells; HEK293T ELG1-luciferase reporter, luminescence, 16 h; DNA damage induced by 5-fluorouridine; Potency, µM (titrated, usually from 46.1 µM), for inactives: at the top dose activity change, negative = inhibition, hits mostly inhibitors; hit rate 2.3% among 330,000; AID 504467; further: on the % scale 0 is the no-effect control and ±100 the full control effect; nearly all actives have a fitted effect of over 55% in size
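5-Fluorouridine DNA damage + compound/DMSO, 2,000 cells/well, 16 h, 37 °C/5% CO2. ONE-Glo, 30 min RT, luminescence. Readout = decrease in reporter signal.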
Rab9 promoter act – Rab9 promoter activation; Huh7 Rab9 promoter-luciferase reporter, luminescence, 24 h; AID 485297; hit rate 2.8% among 320,000; Potency, µM (doses to about 9.22 µM), without a hit: at the top dose activation, negative = inhibition, actives largely listed as activators; further: % of control where 0% means no effect; nearly all actives have a fitted effect of over 60% in size
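Using Huh7 cells stably transfected with Rab9 promoter–luciferase, compounds were incubated 24 h at 37 °C, 5% CO2; luciferase luminescence was read 10 min after reagent addition.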
NPC1 prom act – NPC1 promoter activation. Huh7 NPC1 promoter luciferase reporter, 24 h. hit rate 2.4% among 320,000. Potency, µM (doses to about 9.22 µM), for the others: at the top dose activation, actives largely listed as activators; further: % of control where 0% means no effect; nearly all actives have a fitted effect of over 60% in size
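In 1536-well qHTS, Huh7 cells harboring an NPC1 promoter–luciferase construct received compound for 24 h; activation was quantified by luminescence following luciferase reagent addition.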
* hit, by the source's call; ? = inconclusive; · = not tested or not shown; [ ] = another dose, or the depositor's remark. The call rests on the fitted dose curve; in most records, active means well fitted curve in the direction sought with a large enough effect; inconclusive means small, poorly fitted or top-dose-only effect, or another doubt; inactive means no such curve, though single readings can be large; an effect the other way counts as inactive or inconclusive. Potency means the concentration at half of the fitted maximal effect.

SMILES	ELG1 genotox	FLuc counter	SMN2 splice enh	ELG1 DNA repair	Rab9 promoter act	NPC1 prom act
COc1cccc(CNS(=O)(=O)c2cc3[nH]c(=O)c(=O)[nH]c3cc2C)c1	·	-2.5%	·	·	·	·
O=C(Nc1nccs1)c1cc(N2CCOCC2)nc2ccccc12	-5.1%	-3.4%	-1.7%	18.4µM*	1.2%	-3.1%
Cc1c(NC(=O)Nc2ccc3c(c2)OCO3)cccc1[N+](=O)[O-]	14.1%	?	·	?	?	3.16µM*
Clc1ncccc1-c1nnn(-c2ccccc2Br)n1	?	16.9µM*	·	?	24.9%	22.9%
CN(C)c1ccc(/C=C/C(=O)c2ccc3c(c2)OCO3)cc1	?	2.69µM*	·	?	?	?
Cc1ccc(N/C=C(/C#N)c2ccsc2)cc1C	·	2.39µM*	12.6µM*	·	·	·
CCC(=O)Nc1ccc2c(c1)C(=O)c1ccccc1C2=O	?	3.79µM*	11.2µM*	?	1.26µM*	1.58µM*
O=C(Nc1cccc2ccccc12)N1CC=C(c2ccccc2)CC1	1.3%	-14.0%	-6.1%	-0.5%	1.1%	3.1%
O=C(NC1CCCC1)c1ccc2c(c1)N(Cc1ccc(C(F)(F)F)cc1)C(=O)c1ccccc1S2	·	6.0%	-15.2%	·	·	·
O=C(NC1CCCCC1)C(c1ccncc1)N(C(=O)c1csnn1)c1cccc(F)c1 (configuration not stated)	-0.2%	-1.0%	·	15.3%	-0.8%	-7.7%
CCOc1ccc(-c2cc(NC(=O)Nc3ccc(Cl)cc3)c(C(=O)OC)s2)cc1	·	-19.9%	-1.1%	·	·	·
N#Cc1ccc(Cn2ccnc2C(=O)Nc2ccccc2)cc1	7.8%	?	-6.7%	2.0%	5.6%	3.6%
Nc1ccc(C(=O)OCC(=O)c2cccc([N+](=O)[O-])c2)cc1	9.2%	23.9µM*	-4.3%	16.0%	12.2%	2.5%
CCC(=O)Nc1cccc(NC(=O)c2ccc3c(c2)OCO3)c1	7.2%	15.1µM*	?	?	28.6%	17.3%
Nc1c(C(=O)c2ccccc2)sc2nsc(SCCN3CCCC3)c12	7.8%	23.9µM*	·	?	23.5%	-3.9%
COc1ccc(S(=O)(=O)NCC(c2ccco2)S(=O)(=O)c2ccc(C)cc2)cc1C (configuration not stated)	·	-12.2%	·	·	·	·
Cc1nc(-c2ccc(NC(=O)Cc3ccccc3)cc2)cs1	8.2%	8.49µM*	·	?	?	?
COc1ccc(NC(=O)CSc2nc3ccccc3c(=O)[nH]2)cc1S(N)(=O)=O	2.3%	19µM*	·	22.7%	-0.2%	1.0%
C=CCn1cnc2c(c1=O)c1nc3ccccc3nc1n2/N=C/c1cccc(OC)c1	-7.6%	-2.3%	22.1%	20.6µM*	-6.8%	-5.4%
Cn1c2ccccc2c2cc(/C=N/NC(=O)c3cc(O)cc(O)c3)ccc21	5.6%	23.9µM*	·	0.6%	?	1.6%
CCCCCCn1cnc2c(c1=O)c1nc3ccccc3nc1n2/N=C/c1ccco1	-8.0%	-13.8%	0.6%	14.6µM*	0.3%	10.2%
COc1ccc2cc(C(=O)/C=C/c3cc(OC)c(O)c(OC)c3)ccc2c1	-36.6%	1.9µM*	·	-13.0%	-1.1%	?
O=C(Nc1ccc2nn(-c3ccc(F)cc3)nc2c1)c1cccnc1	8.7%	-18.4%	7.9%	14.2%	27.0%	19.5%
COc1ccc2nc(NC(=O)CN(C)S(=O)(=O)c3cccs3)sc2c1	-4.0%	16.9µM*	3.3%	?	18.2%	18.2%
Cc1cccc(C(=O)Nc2ccc(N3CC=C(c4ccccc4C)CC3)c(C(=O)O)c2)c1	·	-12.6%	·	·	·	·
SMILES	ELG1 genotox	FLuc counter	SMN2 splice enh	ELG1 DNA repair	Rab9 promoter act	NPC1 prom act
CC(C)c1ccc(NC(=O)c2ccccc2NC(=O)C2CCCCC2C(=O)O)cc1 (configuration not stated)	14.0%	?	·	?	?	25.4%
COc1ccc(/C=C/C(=O)Oc2ccc(/C=N/NC(=O)COc3c(C)cccc3C)cc2)cc1	21.3%	0.2%	?	10.4%	-7.1%	-1.5%
CCOC(=O)c1c(C)n(OCc2ccccc2)c2ccc3c(no[n+]3[O-])c12	3.7%	1.0%	-0.1%	-15.5%	-4.6%	-1.7%
O=C(N/N=C/c1c[nH]c2ccccc12)c1ccc(O)c(O)c1	-0.4%	2.39µM*	·	-3.8%	8.8%	-2.2%
O=C(NC1CCN(Cc2ccc(Cl)cc2Cl)CC1)c1ccccc1	-7.7%	0.5%	·	13µM*	-16.0%	-5.3%
CCC1(C)N=C(c2ccc3c(c2)OCO3)CC(c2ccccc2O)N1 (configuration not stated)	10.1%	7.57µM*	?	?	?	11.4%
CCC(C)NS(=O)(=O)c1ccc(S(=O)(=O)N(CC(=O)Nc2ccccc2)Cc2ccco2)cc1 (configuration not stated)	-6.9%	-3.9%	-11.4%	18.4µM*	2.1%	2.4%
COc1ccc(C(=O)N2CCN(c3ncnc4c(-c5ccccc5)nsc34)CC2)cc1	-2.6%	-1.4%	-87.3%	?	-5.8%	-4.4%
Cc1ccc2[nH]c3c(N4CCN(Cc5ccc6c(c5)OCO6)CC4)ncnc3c2c1	2.9%	-2.1%	·	23.1µM*	-18.3%	-0.4%
Cc1oc(-c2ccc(C(=O)Nc3cccc(C(F)(F)F)c3)cc2)nc1CSc1ccccc1	·	-9.4%	·	·	·	·
CCCCCCCCCC(=O)N/N=C/c1ccc(C)s1	?	5.6%	·	?	2.6%	-0.4%
CCOC(=O)c1ccccc1NC(=O)N1CCN2CCCCC2C1 (configuration not stated)	·	-4.3%	·	·	·	·
